PubChem BioAssay AID371 (SRMLSC, 2006)
In all, about 3,300 compounds went through this assay and about 280 (8.5%) were called active. The full list was thinned out, with actives kept by preference. Unmarked numbers belong to inactive results.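 The calls were made as follows: active = mean growth inhibition over the two runs of 50% or more; inactive = mean growth inhibition under 50%.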

Assay: A549 NSCLC cell proliferation inhibitors – ATP luminescence, human non-small cell lung line, primary screen (AID 371);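 also: compound exposure lasted 72 h before the ATP read; 0% = untreated cell signal and 100% = no luminescence left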
Conditions: at 10 µM, stronger effect = higher value

With Cn1c(Cl)cnc1C1CC(=O)c2cc(Cl)ccc2O1 (stereo not drawn) the growth inhibition was 62.9% (active).
For Clc1ccc(-c2nnc3sc(Cc4cccs4)nn23)c(Cl)c1, the growth inhibition was 52.8% (active).
In the case of CNCCC(Oc1ccc(C(F)(F)F)cc1)c1ccccc1 (stereo not drawn), the growth inhibition is reported as 91.3% (active).
In the case of Cc1ccc(-n2ncc3c(NCc4ccc5c(c4)OCO5)ncnc32)c(C)c1, the growth inhibition is reported as 52.8% (active).
For Cc1cccc(-n2ncc3c(NCc4ccco4)ncnc32)c1, the growth inhibition was 63% (active).
In the case of Clc1ccc(-n2ncc3c(NCc4ccco4)ncnc32)cc1, the growth inhibition is reported as 51.6% (active).
For C=C1[C@@H](C)C2[C@H](Cc3ccccc3)NC(=O)[C@]23OC(=O)CC[C@H](O)CCC[C@H](C)C/C=C/[C@H]3[C@@H]1O (stereo partly drawn), the growth inhibition was 61% (active).
For CCOC(=O)c1ccc(N=Cc2nc(-c3ccccc3)oc2OC(C)=O)cc1, the growth inhibition was 55.3% (active).
For COc1ccccc1N=Cc1nc(-c2ccccc2)oc1OC(C)=O, the growth inhibition was 51.8% (active).
In the case of CCc1oc2ccccc2c1C(=O)c1cc(Br)c(O)c(Br)c1, the growth inhibition is reported as 67.4% (active).
In the case of O=c1[nH]c(-c2ccccn2)nc2ccccc12, the growth inhibition is reported as 57.6% (active).
For Cc1ccc2nc(C(F)(F)F)c(C#N)c(N)c2c1, the growth inhibition was 63.8% (active).
For Oc1c(I)cc(I)c2cccnc12, the growth inhibition was 74.1% (active).
For Oc1c(I)cc(Cl)c2cccnc12, the growth inhibition was 68.5% (active).
For Cn1c(=O)c2c3c(sc2n2c(SCC(N)=O)nnc12)CC(C(C)(C)C)CC3 (stereo not drawn), the growth inhibition was 69.8% (active).
With CCCCN(CCCC)C(=O)CSc1nnc2n(C)c(=O)c3c4c(sc3n12)CCCC4 the growth inhibition was 70% (active).
In the case of Fc1ccc2[nH]c3c(N4CCN(C5CCCCC5)CC4)ncnc3c2c1, the growth inhibition is reported as 86% (active).
For Fc1ccc2[nH]c3c(N4CCN(c5ccccc5)CC4)ncnc3c2c1, the growth inhibition was 90.1% (active).
In the case of Fc1ccc2[nH]c3c(N4CCSCC4)ncnc3c2c1, the growth inhibition is reported as 59.6% (active).
With COC1=CC(=O)CC(C)C12Oc1c(Cl)c(OC)cc(OC)c1C2=O (stereo not drawn) the growth inhibition was 51.2% (active).
In the case of CN(C)c1ccc(O)c2c1CC1CC3[C@@H](N(C)C)C(=O)C(C(N)=O)=C(O)[C@]3(O)C(=O)C1=C2O (stereo partly drawn), the growth inhibition is reported as 59.9% (active).
With Clc1ccc2nc(N3CCNCC3)nc(-c3ccccc3)c2c1 the growth inhibition was 92.3% (active).

Going from CN1CCN(C2=Nc3ccccc3Oc3ccc(Cl)cc32)CC1 to Clc1ccc2c(c1)C(N1CCNCC1)=Nc1ccccc1O2, the growth inhibition rises from 18.5% to 31.9%.

First: C=CCSc1nnc2n(CCc3ccccc3)c(=O)c3c4c(sc3n12)COC(C)(C)C4
Second: Cn1c(=O)c2c3c(sc2n2c(SCc4ccccc4)nnc12)CCCC3
The growth inhibition of the first is higher: 12.2% for the first, 8.25% for the second.

Compared with Cn1c(Cn2cnc(Cl)c2Cl)nc2ccccc21, c1ccc2[nH]c(-c3cscn3)nc2c1 is higher in growth inhibition: -4.26% for the first, 5.76% for the second.

Compared with c1ccc(-c2nnc3sc(Cc4cccs4)nn23)cc1, Clc1ccc(-c2nnc3sc(Cc4cccs4)nn23)cc1 is lower in growth inhibition: 21.9% for the first, 15% for the second.

Going from CCOC(=O)CSc1nc(N)c2c3c(sc2n1)CCCC3 to CCCSc1nnc2n(C)c(=O)c3c4c(sc3n12)CCC4, the growth inhibition rises from -5.16% to 20.4%.

First: COCCCn1cnc2c(c1=O)c1nc3ccccc3nc1n2CCc1ccccc1
Second: OCCNc1nc(-c2ccccc2)c2ccccc2n1
The growth inhibition of the first is higher: 26.2% for the first, -2.09% for the second.

First: CN(C)c1nc(OCCOC(=O)Nc2ccc(Cl)cc2Cl)nc(N(C)C)n1
Second: COc1ccc2[nH]cc(C(=O)CN(C)CCc3ccc(OC)c(OC)c3)c2c1
The growth inhibition of the first is higher: 25.3% for the first, 15.3% for the second.

Going from NC(=O)/C(=N\O)c1ccccc1 to N/C(=N\S(=O)(=O)c1ccc(Cl)s1)c1ccccc1, the growth inhibition rises from 2.31% to 13.5%.

First: Cc1cc(C)n2c3c(c(C#N)c2n1)CC(C)(C)OC3
Second: CC1(C)Cc2c(C#N)c(NCC3CCCO3)nc(-c3ccco3)c2CO1 (stereo not drawn)
The growth inhibition of the first is lower: 5.01% for the first, 11% for the second.

First: Cc1nnc(SCCC#N)n(CCC#N)c1=O
Second: C=C(C)CSc1nnc2n(C)c(=O)c3c4c(sc3n12)CCC4
The growth inhibition of the first is lower: -2.27% for the first, 20.2% for the second.

Compared with CN1C(=S)SC(N(O)C(=O)Nc2ccccc2)C1(C)C (stereo not drawn), O=C(CNC1C(=O)Nc2ccccc21)Sc1ccccc1 (stereo not drawn) is lower in growth inhibition: 8.85% for the first, -5.29% for the second.

Compared with O=c1[nH]cnc2c1cnn2Cc1ccccc1, CC(C)OCCCNc1ncnc2c1cnn2-c1ccccc1 is higher in growth inhibition: -3.92% for the first, 35.1% for the second.

Compared with Cc1ccc(-n2ncc3c(NCCCOC(C)C)ncnc32)c(C)c1, Cc1ccc(-n2ncc3c(NCc4cccnc4)ncnc32)c(C)c1 is higher in growth inhibition: 21.4% for the first, 30.4% for the second.

First: Cc1cccc(-n2ncc3c(NCCN4CCOCC4)ncnc32)c1
Second: COc1ccccc1Nc1ncnc2c1cnn2-c1cccc(C)c1
The growth inhibition of the first is lower: 4.3% for the first, 6.73% for the second.

Going from Clc1ccc(-n2ncc3c(NCc4cccs4)ncnc32)cc1 to Clc1ccc(-n2ncc3c(NCc4ccccn4)ncnc32)cc1, the growth inhibition falls from 20.6% to 12.7%.

Going from O=C1NC2c3ccccc3C(=O)N2c2c1cnn2-c1ccccc1 (stereo not drawn) to O=C1C2ON(c3ccccc3)C(c3cccnc3)C2C(=O)N1c1ccc(Cl)c(Cl)c1 (stereo not drawn), the growth inhibition falls from 36.6% to 3.11%.

Going from CCCOc1cccc(C2C(C(=O)c3ccc(C)o3)=C(O)C(=O)N2CCCN(C)C)c1 (stereo not drawn) to COc1ccc(/C(O)=C2/C(=O)C(=O)N(CCCN(C)C)C2c2ccc(C)o2)cc1Cl (stereo not drawn), the growth inhibition falls from 2.48% to 1.2%.

Going from C=CCSc1nnc2n(-c3ccccc3OC)c(=O)c3c4c(sc3n12)CCC4 to NC(=O)CSc1nnc2n(-c3ccccc3)c(=O)c3c4c(sc3n12)CCCCC4, the growth inhibition rises from 19.2% to 46%.

Compared with CCc1cccc(CC)c1N(COC)C(=O)Cn1nnc2ccccc21, COC(=O)c1ccc(Oc2nc3ccccc3n3c(C)nnc23)cc1 is higher in growth inhibition: -7.86% for the first, -4% for the second.

First: CN(CCCCCNC(=O)/C=N/O)Cc1ccccc1
Second: COc1ccc(CCCNC(=O)CC#N)cc1OC
The growth inhibition of the first is lower: -0.65% for the first, 0.39% for the second.

Compared with O=C(Oc1oc(-c2ccco2)nc1C=Nc1ccccc1)c1ccco1, O=C(Oc1oc(-c2ccco2)nc1C=Nc1ccccc1)c1ccoc1 is lower in growth inhibition: 35.2% for the first, 34.4% for the second.

Going from CC(=O)Oc1oc(-c2ccccc2)nc1/C=N/c1ccccn1 to CCC(=O)Oc1oc(-c2ccccc2)nc1C=Nc1ccccc1OC, the growth inhibition rises from 17.6% to 48.5%.

Going from CCOC(=O)c1ccc(CSc2ncn[nH]2)o1 to CCOC(=O)C1=C(CSc2nc3c(cc2C#N)CCC3)OC(N)=C(C#N)C1c1ccccc1 (stereo not drawn), the growth inhibition rises from -2.33% to 21%.

Compared with COc1ccccc1OCC(=O)Nc1ccc(S(=O)(=O)Nc2cc(C)nc(C)n2)cc1, COc1ccccc1NC(=O)CSc1nnc(-c2ccc(NC(C)=O)cc2)n1C is lower in growth inhibition: 5.4% for the first, -3.92% for the second.

Compared with Cc1nn(C)cc1C1C2=C(CC(C)(C)CC2=O)OC2=C1C(=O)CC(C)(C)C2, Cc1cc(C)n(CC2CC(=O)N(c3ccc(Cl)c(Cl)c3)C2=O)n1 (stereo not drawn) is lower in growth inhibition: 1.38% for the first, 0.6% for the second.

Compared with CC(=O)c1cc2c(=O)c3ccccc3oc2nc1C, COC(=O)c1sc(NC(=O)c2oc3ccccc3c2C)nc1C is higher in growth inhibition: -5.08% for the first, 33.4% for the second.

Compared with O=C(O)CCCCCCC1C(=O)NC(=O)N1CCC(O)C1CCCCC1 (stereo not drawn), CCOC(=O)c1[nH]c2ccccc2c1NC(=O)CCN1CCN(C(=O)OCC)CC1 is higher in growth inhibition: -11.2% for the first, 1.45% for the second.

First: CCC1SC(N)=NC1=O (stereo not drawn)
Second: CCOC(=O)C(OC(=O)c1sc(=S)n(C)c1C)C(C)=O (stereo not drawn)
The growth inhibition of the first is higher: 2.26% for the first, -4.85% for the second.

Compared with CCOC(=O)c1ccc(N2CC(O)=C(c3nc4ccccc4c(=O)[nH]3)C2=N)cc1, COC(=O)c1cccc(Nc2cc(C)nc(-c3ccccc3O)n2)c1 is higher in growth inhibition: 2.08% for the first, 17.6% for the second.

Compared with COc1ccccc1-c1c(C)oc2c(CN3CCN(C)CC3)c(O)ccc2c1=O, O=C(C1=C(O)C(=O)N(CCN2CCOCC2)C1c1cccnc1)c1cc2ccccc2o1 (stereo not drawn) is higher in growth inhibition: -0.86% for the first, 3.18% for the second.

Going from COC(=O)CN1C2(C#N)CCCCC2CC2CCCCC21C#N (stereo not drawn) to O=C(c1ccc(F)cc1)N1CCC(N2CCCCCC2)CC1, the growth inhibition falls from 5.83% to 0.08%.

Going from COc1ccc(OC)c2c(N)c(C#N)c(C(F)(F)C(F)(F)F)nc12 to CC(C)(C)c1cc(-c2ccco2)c(C#N)c(SCC#N)n1, the growth inhibition rises from 2.04% to 5.39%.

Going from CCCc1cc(NCCN2CCOCC2)n2c(nc3ccccc32)c1C#N to CCOC(=O)c1[nH]c2ccc(F)cc2c1NC(=O)CCN1CCSCC1, the growth inhibition falls from 6.32% to 0.98%.

First: O=C(O)C1[C@H]2C(=O)N(Cc3cccs3)C[C@]23C=C[C@H]1O3 (stereo partly drawn)
Second: O=C(O)C1CCCCN1S(=O)(=O)c1cccc2nsnc12 (stereo not drawn)
The growth inhibition of the first is higher: 4.5% for the first, -0.55% for the second.

Compared with Cc1ccc2c(c1)[C@@H]1CN(C)CC[C@@H]1N2S(=O)(=O)c1ccc(F)cc1, Cc1ccc(-n2ncc3c(N4CCN(c5ccccc5)CC4)ncnc32)c(C)c1 is higher in growth inhibition: 10.7% for the first, 32.8% for the second.

First: COCCNc1oc(-c2ccc(F)cc2)nc1C#N
Second: N#Cc1nc(COc2ccc(Br)cc2)oc1N1CCCC1
The growth inhibition of the first is lower: 2.78% for the first, 31.8% for the second.

Compared with CN1CCN(c2ncnc3c2[nH]c2ccc(F)cc23)CC1, c1ccc2c(c1)[nH]c1c(N3CCN(C4CCCCC4)CC3)ncnc12 is higher in growth inhibition: 18.6% for the first, 37.9% for the second.

Compared with CN(C)[C@@H]1C(=O)C(C(N)=O)=C(O)[C@@]2(O)C(=O)C3=C(O)c4c(O)ccc(Cl)c4[C@@H](O)[C@H]3C[C@@H]12, O=C(O)C1CC=CCC1C(=O)N1CCN(c2nc(-c3ccccc3)c3ccccc3n2)CC1 (stereo not drawn) is lower in growth inhibition: 45.2% for the first, 25.7% for the second.
